Measurements published in PubChem BioAssay (NCI).
The panel holds about 83,000 compounds, 20% with a hit somewhere; the sample as a whole holds those more often.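 Single-concentration screen, 48 h exposure, 96-well plates. Endpoint: percent growth. Below 10 = active.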 The source made the active and inactive calls.

Experiments:
Assay in all cases: NCI-60 one-dose screen, 48 h (100 = growth as untreated, 0 = no growth, -100 = all killed)
Settings in all cases: 10 µM unless noted
[1] = test system: NCI-H23 lung
[2] = test system: NCI-H226 lung
[3] = test system: NCI-H322M lung
[4] = test system: HOP-62 NSCLC
[5] = test system: NCI-H460 lung
[6] = test system: HOP-92 NSCLC
[7] = test system: NCI-H522 lung
[8] = test system: A549/ATCC NSCLC
[9] = test system: 786-0 renal
[10] = test system: COLO 205 colon
[11] = test system: DU-145 prostate
[12] = test system: K-562 leukemia
[13] = test system: MALME-3M melanoma
[14] = test system: MDA-MB-231 breast
[15] = test system: RXF 393 renal
[16] = test system: SF-268 CNS
[17] = test system: SF-295 CNS
[18] = test system: SF-539 CNS
[19] = test system: UACC-257 melanoma
[20] = test system: M14 melanoma

Measured: growth

O=C1C(=O)N(CCCCn2cc(CO)nn2)c2ccccc21
inactive: [1] 98.2% | [2] 97.4% | [3] 108% | [4] 96.3% | [5] 101% | [6] 106% | [7] 90.1% | [8] 104% | [9] 99.9% | [10] 111% | [11] 108% | [12] 98.4% | [13] 97.7% | [14] 98.2% | [15] 99.7% | [16] 101% | [17] 102% | [18] 101% | [19] 105% | [20] 94.5%

S=c1[nH]nc(CSc2ncnc3c2c(-c2ccccc2)cn3-c2ccc(Cl)cc2)o1
inactive: [1] 92.7% | [2] 89.5% | [3] 97.9% | [4] 91% | [5] 99.4% | [6] 92.9% | [7] 89.5% | [8] 98.5% | [9] 102% | [10] 99.1% | [11] 106% | [12] 92.3% | [13] 98.5% | [14] 94.3% | [15] 125% | [16] 97.5% | [17] 102% | [18] 94.7% | [19] 105% | [20] 100%

COc1ccc(C(=O)COc2ccc(/C=C3\Oc4ccc(Cl)cc4C3=O)cc2)cc1
inactive: [1] 67.6% | [2] 92% | [3] 96.6% | [4] 100% | [5] 111% | [6] 48.9% | [7] 80.5% | [8] 95.1% | [9] 106% | [10] 96% | [11] 107% | [12] 16.7% | [13] 115% | [14] 86.8% | [15] 101% | [16] 108% | [17] 92.7% | [18] 86.3% | [19] 89.9% | [20] 104%

O=C(CN1CCN(c2cc3c(cc2F)c(=O)c(C(=O)N/N=C/c2ccccc2)cn3C2CC2)CC1)N/N=C\c1ccccc1
inactive: [1] 94.5% | [2] 81.3% | [3] 85.4% | [4] 109% | [5] 66.3% | [6] 76% | [7] 76.5% | [8] 69.9% | [9] 90.4% | [10] 99.6% | [11] 90.4% | [12] 56.6% | [13] 120% | [14] 70.3% | [15] 72.7% | [16] 72.5% | [17] 74.8% | [18] 76.2% | [19] 99% | [20] 74.1%

CN1CCN(Cc2ccc(NC(=O)c3cncc(C#Cc4cnc(N)c5cccnc45)c3)cc2C(F)(F)F)CC1
active: [2] -18.6% | [4] -0.449% | [5] 7.81% | [6] -26.2% | [10] -20.5% | [12] 1.39% | [13] -56.8% | [14] -20% | [15] -18.2% | [18] -28.3% | [20] -18.8%
inactive: [1] 11.4% | [3] 26.4% | [7] 28.4% | [8] 29% | [9] 32.8% | [11] 24.6% | [16] 26.3% | [17] 12.7% | [19] 18.8%

COc1nc2c(cc1S(=O)(=O)c1ccccc1)CCc1c-2cnn1Cc1ccccc1
inactive: [1] 54.1% | [2] 65.9% | [3] 60.1% | [4] 56.2% | [5] 54% | [7] 43.2% | [8] 57.9% | [9] 52.3% | [10] 60.9% | [11] 83.5% | [12] 38% | [13] 91.3% | [14] 59.1% | [15] 38.8% | [16] 82.2% | [17] 42% | [18] 73.7% | [19] 48.3% | [20] 75.9%
active: [6] 3.62%

COc1ccc(Cl)cc1Nc1nc(C(F)(F)F)ccc1C(=O)N/N=C/c1cccnc1
inactive: [1] 41.5% | [2] 51.9% | [3] 59% | [4] 54% | [5] 33.6% | [6] 56.8% | [7] 29.3% | [8] 58.7% | [9] 18.7% | [10] 44.5% | [11] 53.7% | [12] 36.1% | [13] 42.6% | [14] 49.3% | [15] 60.9% | [16] 48.9% | [17] 81.6% | [18] 45.9% | [19] 72.7% | [20] 52.9%

COC1/C=C\OC2(C)Oc3c(C)c(O)c4c(O)c(c(CN(C)CCO)c(O)c4c3C2=O)NC(=O)/C(C)=C\C=C/C(C)C(O)C(C)C(O)C(C)C(OC(C)=O)C1C (stereo not given)
inactive: [1] 91.9% | [2] 104% | [3] 97.8% | [4] 89.7% | [5] 103% | [6] 115% | [7] 87.8% | [8] 116% | [9] 95.9% | [10] 108% | [11] 116% | [12] 92.3% | [13] 84.2% | [14] 108% | [15] 98.5% | [16] 97.3% | [17] 113% | [18] 91.1% | [19] 105% | [20] 105%

Nc1c(C(=O)Nc2cccc3c2OCCO3)sc2nc3c(cc12)C(=O)CCC3
active: [5] 8.5% | [7] 2.24% | [10] -3.5% | [15] -18.5% | [18] -26.3%
inactive: [1] 46.4% | [2] 27.9% | [3] 45.3% | [4] 46% | [6] 107% | [8] 37.7% | [9] 44.5% | [11] 22.2% | [12] 13.7% | [13] 56.8% | [14] 14.7% | [16] 60.7% | [17] 21.9% | [19] 90.6% | [20] 33.6%

O=C(Nc1ccc(Oc2ccc(F)cc2)c(Cl)c1)c1cccnc1
inactive: [1] 80% | [2] 99.8% | [3] 101% | [4] 106% | [5] 97% | [6] 91.9% | [7] 72.3% | [8] 86% | [9] 92.3% | [10] 120% | [11] 87% | [12] 50.9% | [13] 103% | [14] 93.7% | [15] 90.2% | [16] 95% | [17] 86% | [18] 94.4% | [19] 91.4% | [20] 97.3%

O=C1/C(=C/c2ccccc2)CN(CCC(=O)N2C/C(=C\c3ccccc3)C(=O)/C(=C/c3ccccc3)C2)C/C1=C\c1ccccc1
inactive: [1] 85.4% | [2] 84.7% | [3] 90.4% | [4] 118% | [5] 84.7% | [6] 63.1% | [7] 53.9% | [8] 88.2% | [9] 73% | [10] 82.4% | [11] 87.6% | [12] 11.6% | [13] 101% | [14] 75.2% | [15] 57.4% | [16] 66.6% | [17] 90.7% | [18] 90.9% | [19] 93.8% | [20] 52.4%

CC[C@@H](C)OC(=O)c1nn(C(C)=O)c2ccccc12
inactive: [1] 91.6% | [2] 85.1% | [3] 107% | [4] 105% | [5] 112% | [6] 104% | [7] 87.1% | [8] 90% | [9] 103% | [10] 108% | [11] 107% | [12] 112% | [13] 109% | [14] 98.8% | [15] 99.4% | [16] 104% | [17] 93.1% | [18] 105% | [19] 101% | [20] 102%

O=C(COc1cccc(/C=C2/Oc3ccccc3C2=O)c1)Nc1nccs1
inactive: [1] 61.6% | [2] 99.3% | [3] 95.7% | [4] 93.3% | [5] 103% | [8] 88.2% | [9] 90.7% | [10] 235% | [11] 104% | [12] 43.3% | [14] 66.1% | [16] 30.3% | [17] 203% | [18] 64.7% | [19] 89.4% | [20] 99.7%
active: [6] -51.4% | [7] -9.74% | [13] -71% | [15] 2.9%

O=C1C2CC=CCC2C(=O)N1CNc1ccc(Cl)cc1 (stereo not given)
inactive: [1] 94.2% | [2] 90.5% | [3] 92.2% | [4] 86.4% | [5] 107% | [6] 62.9% | [7] 74.7% | [8] 93.6% | [9] 89.4% | [10] 115% | [11] 106% | [12] 84.6% | [13] 87.6% | [14] 92.8% | [15] 92% | [16] 96.9% | [17] 106% | [18] 86.5% | [19] 101% | [20] 94.2%

Cc1nc2sc(C(=O)Nc3cccc4c3OCCO4)c(N)c2cc1C(C)O (stereo not given)
active: [4] -3.21% | [7] -29.3% | [10] 5.86% | [15] -5.15% | [18] 4.07%
inactive: [1] 57.6% | [2] 50.2% | [3] 62.8% | [5] 15.8% | [6] 49.6% | [8] 49.9% | [9] 43.2% | [11] 47.7% | [12] 13.3% | [13] 47.1% | [14] 39.9% | [16] 49.9% | [17] 10.9% | [19] 55.7% | [20] 37.5%

CCN(CC)CCCNc1cc(OC)cc2nc3cc(Cl)ccc3nc12
inactive: [17] 18.1%
active: [1] -46.7% | [2] -20.8% | [3] -0.828% | [4] -47.3% | [5] -16.2% | [6] -9.1% | [7] -63.2% | [8] -52.4% | [9] 2.95% | [10] -99.3% | [11] 0.94% | [12] -56.5% | [13] -84.7% | [14] -25.9% | [15] -10.9% | [16] -35.5% | [18] -77.6% | [19] -79.7% | [20] -94.2%
